Hit rate of the full screen: of about 6,200 compounds, about 2,900 (47%) were called active. The set was probably picked from earlier hits. The list shows a part of the results. Values without a mark were called inactive. No stated cut-off is given here; in the data, active means inhibition above about 50%; inactive means the rest.
assay: Mycobacterium tuberculosis growth inhibition, primary screen (AID 1259343); conditions: inhibition: at 10 µM, stronger effect = higher value; outcome: 10 uM

Row | SMILES | inhibition
1 | O=C(O)c1cc(Br)c2ccccc2c1O | 96% (active)
2 | N#Cc1ccc(OCCn2nccc2-c2ccncc2)cc1 | 61.2% (active)
3 | C=CCN(C)C(=O)c1coc(COc2ccc3ccc(OC)cc3c2)n1 | 65.1% (active)
4 | CC(C)=CCC/C(C)=C/C(=O)NCc1ccccn1 | -13%
5 | CC(Oc1ccc(F)cc1)c1n[nH]c(=S)o1 (stereo unspecified) | -17.5%
6 | CN[C@H]1C[C@@H](N)[C@H](O)[C@@H](O[C@@H]2O[C@H](CO)[C@@H]3OC4(O[C@@H]3[C@@H]2O)O[C@H](C(N)CO)[C@H](O)[C@H](O)[C@H]4O)[C@@H]1O (stereo partly specified) | 41.3%
7 | COc1ccc(N2C(=O)C(c3c(C(C)C)[nH]n(-c4ccc(Cl)cc4)c3=O)=C(N3CCC(C)CC3)C2=O)c(OC)c1 | 39%
8 | CCCc1cc(=O)[nH]c(-n2nc(C)cc2NC(=O)c2cccc(C(F)(F)F)c2)n1 | 91.4% (active)
9 | Cc1ccc(C)c(S(=O)(=O)Nc2ccc(Cl)cc2F)c1 | 0.55%
10 | COC(=O)Nc1ccc(OCc2nc(C)c(C)s2)cc1 | 2.64%
11 | FC(F)(F)c1cc(Cl)c2nnc(SCCN3CCSCC3)n2c1 | -6.99%
12 | CCc1cc(=O)[nH]c(-n2nc(C)cc2NC(=O)c2ccc3ccccc3c2)n1 | 101% (active)
13 | CCOC(=O)CNC(=O)CSc1ncnc2c1nnn2Cc1ccc(F)cc1 | -15.9%
14 | Cc1ccccc1-c1nnn(Cc2cc(=O)n3c(C)cccc3n2)n1 | 32.9%
15 | Brc1ccc(-c2ccc(Br)cc2)cc1 | 38.3%
16 | OC(c1cc(C(F)(F)F)nc2c(C(F)(F)F)cccc12)C1CCCCN1 (stereo unspecified) | 78.8% (active)
17 | COc1cccc(CNC(=O)N(C)Cc2ccc(C(C)C)cc2)c1 | 85.7% (active)
18 | Cc1ccc(C)c(OCCN(C)Cc2nc3ccccc3n2C)c1 | 83.1% (active)
19 | CN1N=C(c2ccc(F)c(F)c2)CSC1=NCc1ccccc1 | 18.9%
20 | O=c1cc(-c2c(F)c(F)c(F)c(F)c2F)oc2c(F)c(F)c(F)c(F)c12 | 100% (active)
21 | Cc1nc(-n2nc(-c3cccs3)cc2NC(=O)c2ccccc2Cl)[nH]c(=O)c1C | 61% (active)
22 | CCc1c(C)nc(-n2nc(C)cc2NC(=O)c2cccc([N+](=O)[O-])c2)[nH]c1=O | 99.7% (active)

Row | SMILES | inhibition
23 | CC(C)c1cc(C(=O)N2CCCC(C(=O)c3ccc4ccccc4c3)C2)on1 (stereo unspecified) | 15.6%
24 | O=[N+]([O-])c1ccc(NN=C2CCCCCCC2)cc1 | 88.4% (active)
25 | Cn1c(=S)[nH]c2scc(-c3cccs3)c2c1=O | -21.9%
26 | O=C1O/C(=C/Br)CCC1c1cccc2ccccc12 (stereo unspecified) | 102% (active)
27 | Oc1ccc(Br)cc1-c1nc2cnccn2c1NC1CCCC1 | 37.9%
28 | Cn1c(CCC(=O)Nc2ccc(F)cc2F)nc(=O)c2ccccc21 | 72.3% (active)
29 | O=C(c1cc(COc2ccc3c(c2)CCCC3)on1)N1CCN(C2CCCC2)C(=O)C1 | 69.3% (active)
30 | OCC1(Cc2ccccc2)CCCN(Cc2ccc(-c3ccco3)cc2)C1 (stereo unspecified) | inactive
31 | O=C(CC(Nc1ccc2ccccc2c1)c1ccncc1)c1ccccc1 (stereo unspecified) | 88.8% (active)
32 | Cc1cccc(C)c1OC1CN(C(=O)C(=O)c2ccco2)C1 | 45.6%
33 | CCOc1ccc(Oc2ccc(NC(C)=O)cc2)cc1 | -0.29%
34 | CS(=O)(=O)Nc1ccc(/C=C/C(=O)NCCc2cccc(F)c2)cc1 | 52.3% (active)
35 | CC1CCN(C(=O)CSc2nnc(C(C)Oc3ccc(F)cc3)o2)CC1 (stereo unspecified) | -37.3%
36 | O=S(=O)(Nc1cc(Cl)ccc1F)c1cc(Cl)ccc1Cl | 28.1%
37 | CCc1nc(C)c(-c2nc(CCc3ccccc3)no2)s1 | 49.3%
38 | COc1ccc(OCc2cc(C(=O)NC(C)c3csc(C)n3)no2)c(Cl)c1 (stereo unspecified) | 36.7%
39 | CCCNC(=O)C(C)NC(=O)c1ccc(Oc2ccc(F)cc2)cc1 (stereo unspecified) | 62.5% (active)
40 | CCCc1ccc(C(O)c2ncc(-c3cccc(F)c3)[nH]2)cc1 (stereo unspecified) | 35.4%
41 | COc1ccccc1Cn1c(C)c(C(=O)NCc2ccccc2C(F)(F)F)sc1=O | 15.1%
42 | CC(=O)CSc1nc(C)nc2sc3c(c12)CCCC3 | 10%
43 | O=C(CCc1nnc(CCC2CCCCC2)o1)NCCc1cccnc1 | 41%
44 | Clc1ccc(-c2noc(CN3CCCN(c4ncccn4)CC3)n2)cc1 | 77.6% (active)

Row | SMILES | inhibition
45 | O=C(CSCCO)Nc1ccc(Cl)c(Br)c1 | 93.2% (active)
46 | CN(Cc1ccc(-c2ccc(Cl)cc2)o1)C(=O)CCl | 90.9% (active)
47 | O=c1c2c3c(sc2[nH]c(=S)n1CC1CCCO1)CCCC3 (stereo unspecified) | 68.2% (active)
48 | Cc1cc(C(=O)O)n2nc(-c3ccc(Cl)cc3)cc2n1 | 76.7% (active)
49 | Cc1nc(-n2nc(-c3cccs3)cc2NC(=O)C2CC2)[nH]c(=O)c1C | -19.4%
50 | N#Cc1c(Cl)cccc1Oc1cccc(C(=O)O)c1 | 6.19%
51 | CCOc1ccc(NC(=O)c2cncc(Br)c2)cc1F | 44.8%
52 | COc1ccc(C(=O)N2CCC(C(=O)Nc3cccc(-c4cccc(Cl)c4)c3)CC2)o1 | 70.5% (active)
53 | Cc1nc2ccccc2c(=O)n1NC(=S)NC(=O)c1ccc(Br)cc1 | 40.8%
54 | COc1ccccc1Oc1cc(Cl)ncn1 | 53.5% (active)
55 | O=C(NNC(=O)c1cc(-c2ccccc2)no1)c1ccco1 | 96% (active)
56 | CN(Cc1nc2c(s1)CCCC2)C(=O)c1cc(COc2ccc(-n3cncn3)cc2)on1 | 85.4% (active)
57 | O=C(Nc1ccc2c(c1)CN(C(=O)/C=C/c1cccs1)CC2)c1ccccn1 | 58.9% (active)
58 | CCOc1ccc(Br)cc1S(=O)(=O)Oc1cccc2c1OC(C)(C)C2 | 23.4%
59 | CCS(=O)(=O)c1ccc(NC(=O)Cc2ccc(Cl)c(Cl)c2)cc1 | 41.3%
60 | N#CCc1cc(-c2ccc(Cl)cc2)on1 | 72.6% (active)
61 | O=C1CCCCC1Sc1nnc(Nc2ccccc2)s1 (stereo unspecified) | 6.48%
62 | CN(Cc1ccoc1)C(=O)c1cn(CC2CCCCC2)nn1 | 26.8%
63 | NC(=S)N=C1CCN(c2ccccc2)N1 | 93.8% (active)
64 | CCOC(=O)c1nn(-c2ccc(OCC)cc2)c2nnc(Cc3cccnc3)c(=O)n12 | -11.2%
65 | Cc1ccc(C2CC2C(=O)NC(C)c2nc(C3CCCC3)no2)s1 (stereo unspecified) | 29.8%
66 | O=C(Cc1cc(-c2ccc(Cl)cc2)on1)NCCC1=CCCCC1 | 37.4%

Row | SMILES | inhibition
67 | CCc1ncc(CN2CCC(C(=O)Nc3ccc(Oc4ccccc4F)cc3)CC2)cn1 | 86.1% (active)
68 | O=C(Nc1ccc(C(F)(F)F)[nH]c1=O)c1ccccc1 | -22.3%
69 | CCCC(C)NC(=O)COc1ncnc2scc(-c3ccc(C)cc3)c12 (stereo unspecified) | 49.2%
70 | N#CC(C#N)=NNc1ccc2c(c1)OCCO2 | 70.3% (active)
71 | Cc1ccc(-c2nc(CN3CCOC(c4ccccc4)C3)cs2)o1 (stereo unspecified) | 29.6%
72 | O=S(=O)(Nc1cc(F)ccc1F)c1ccc(Cl)cc1F | 64.4% (active)
73 | Cc1ccc(S(=O)(=O)N=[N+]([O-])C2([N+](=O)[O-])COC(C)OC2)cc1 (stereo unspecified) | 102% (active)
74 | Cn1c(-c2ccccc2)nnc1C(C#N)C(=O)C1CC=CCC1 (stereo unspecified) | 93.3% (active)
75 | CC(C)(C)C(=O)Nc1nc(CC23CC4CC(CC(C4)C2)C3)cs1 | 38%
76 | CCOC(=O)N1CCC(NS(=O)(=O)CCCOc2ccc(F)cc2)CC1 | 45%
77 | CC1(C)CC(=O)C(Sc2ccc(Br)cc2)=C(O)C1 | 57.1% (active)
78 | Cc1cc(=O)[nH]c(-n2nc(-c3cccs3)cc2NC(=O)c2ccc(Br)o2)n1 | 97.5% (active)
79 | COc1ccccc1CNC(=O)C1(S(=O)(=O)c2ccc(Cl)cc2)CCCC1 | 2.93%
80 | CN(Cc1nc(-c2ccc3c(c2)OCO3)no1)CC1COc2ccccc2O1 (stereo unspecified) | inactive
81 | CN1CCN(C2Cc3ccccc3Sc3ccc(Cl)cc32)CC1 (stereo unspecified) | 39.5%
82 | O=C1N(c2ccc3c(c2)OCO3)C(c2cccc(F)c2)C1(F)F (stereo unspecified) | 27%
83 | CCCSc1nnc(-c2c(Cl)c(CC)nn2C)s1 | 52.5% (active)
84 | O=c1cc(-c2ccccc2)nc2sc(Br)nn12 | 102% (active)
85 | Fc1ccccc1-c1nnc(-c2ccc3c(c2)OCO3)o1 | -0.93%
86 | COc1cccc(C=CC(=O)c2ccc(N3CCCC3=O)cc2)c1OC | 40%
87 | Clc1cc(CSc2nnnn2C2CCCC2)cc2c1OCCO2 | -23.6%
88 | COc1ccccc1OCCCN1C(=O)C2(OCCCO2)c2ccccc21 | 40.7%

Row | SMILES | inhibition
89 | Cc1ccc2nc3sc(C(=O)O)cc3cc2c1 | 7.83%
90 | CCN(C)CC1CCN(C(=O)CC2CCC(c3ccccc3)CC2)C1 (stereo unspecified) | -3.03%
91 | OCC#Cc1csc(CN2CCN(c3nccc4ccccc34)CC2)c1 | 51.9% (active)
92 | O=c1[nH]cc(CNCc2ccccc2)c(=O)[nH]1 | 101% (active)
93 | CN(Cc1ccccc1O)C(=O)C1CCN(c2ccc(Cl)cn2)CC1 | 35.1%
94 | Nc1ncc(Cc2ccc(F)c(Cl)c2)s1 | -17.6%
95 | Cc1sc2nc(CSc3ccc(Br)cc3)nc(-n3ccnc3)c2c1C | -19.2%
96 | CN(Cc1ccc2ccccc2c1)C(=O)COc1ccccc1F | 38.5%
97 | O=C(O)c1cc(-c2ccccc2F)nc2cc(-c3ccc(Cl)cc3)nn12 | 88.1% (active)
98 | Cc1ccc(Cn2nc(C)c(C=c3s/c(=C\C(=O)C(C)(C)C)[nH]c3=O)c2C)cc1 | 9.64%
99 | O=C(Nc1ccc(Oc2ccccc2)nc1)C1CCN(Cc2cccc3nonc23)CC1 | inactive
100 | CC1CC(C)(C)CC2(C1)NC(=O)N(c1ccccc1)N2 (stereo unspecified) | 86.8% (active)
101 | CCN=c1scc(-c2ccc(C)c(C)c2)n1N=Cc1ccc2c(c1)OCCO2 | 70.5% (active)
102 | N#CC1=C(NC(=O)c2ccc(COc3ccc(Cl)cc3)cc2)CCC1 | 82.1% (active)
103 | COc1ccc(-c2cnnc(N3CCC(c4ccccc4Cl)C3)n2)cc1 (stereo unspecified) | inactive
104 | CC1CCc2c(sc3nc(-c4ccc(N(C)C)cc4)nc(N4CCNCC4)c23)C1 (stereo unspecified) | 94.9% (active)
105 | Cc1noc(C)c1CN1CCN2C(C(=O)Nc3ccc(-n4cccc4)cc3)=COC2=NC1=O | 90.5% (active)
106 | O=C(NCc1ccncc1)c1ccc(-c2ccc(C3CCCCC3)cc2)s1 | 8.46%

From PubChem BioAssay AID1259343 (VanderVen Lab, College of Veterinary Medicine, Cornell …, 2017)
